Assay results taken from PubChem BioAssay AID624330 (Southern Research Specialized Biocontainment Screening …, 2012).
Screen size: about 340,000 compounds; about 2,100 (0.62%) were called active.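 How the source made its calls: active means first-screen hits whose inhibition reached a set limit at any dose in the follow-up dose series; inconclusive means inhibition above the set first-screen limit but never retested; inactive means the rest.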 The list is a sample of the results. Measured potencies and affinities stand elsewhere.

What follows are molecules tested against Rac GTPase-activating protein 1 (Homo sapiens) (UniProt Q9H0H5) (assay: MgcRacGAP GTPase-activating activity inhibitors, confirmation, biochemical, ADP Hunter fluorescence, primary and confirmatory (AID 624330;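 further: fluorescence reports GDP produced by GAP-driven GTP hydrolysis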)). Conditions: MgcRacGAP-stimulated Rac1 GTP hydrolysis, at 30 µM, stronger effect = higher value, GST-tagged Rac1 F28L mutant substrate.
Sequence of Rac GTPase-activating protein 1 (Homo sapiens) (Q9H0H5 whole entry, looked up): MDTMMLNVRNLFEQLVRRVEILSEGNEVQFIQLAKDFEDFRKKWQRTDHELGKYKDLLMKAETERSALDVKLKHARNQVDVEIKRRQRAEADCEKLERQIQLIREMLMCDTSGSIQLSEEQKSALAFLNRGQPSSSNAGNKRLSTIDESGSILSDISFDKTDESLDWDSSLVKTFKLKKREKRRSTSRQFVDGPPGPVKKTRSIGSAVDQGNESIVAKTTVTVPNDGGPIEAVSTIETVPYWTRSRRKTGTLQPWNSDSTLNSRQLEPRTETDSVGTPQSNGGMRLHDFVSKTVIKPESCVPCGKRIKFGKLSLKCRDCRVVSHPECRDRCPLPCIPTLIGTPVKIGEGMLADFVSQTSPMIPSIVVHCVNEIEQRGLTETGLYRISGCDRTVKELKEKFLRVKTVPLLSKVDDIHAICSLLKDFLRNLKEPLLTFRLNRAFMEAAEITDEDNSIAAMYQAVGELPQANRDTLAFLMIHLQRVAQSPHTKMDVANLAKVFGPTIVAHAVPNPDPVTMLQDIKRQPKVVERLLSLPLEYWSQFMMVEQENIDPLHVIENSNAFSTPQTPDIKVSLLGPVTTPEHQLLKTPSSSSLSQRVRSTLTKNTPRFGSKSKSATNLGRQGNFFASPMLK

inhibition, inactive:
Cc1cc(C)n2c(SCC(=O)Nc3ccccc3C#N)nnc2n1 2.29%, COc1ccc(CCN2CCCn3c2nc2c3c(=O)[nH]c(=O)n2C)cc1OC 6.67%, CCC1(NC(C)=O)CC2CC1CC2NC(C)=O (centres undefined) 1.95%, CCCC(C)NC(=O)COC(=O)c1ccccc1SCC(=O)NC(C)CCC (centres undefined) 2.85%, Cc1ccc(P(=O)(O)c2ccc(C)cc2)cc1 8.6%, Cc1ccccc1OCCOCCN1CCCCCC1 -5.57%, Cc1ccc(OCCN2CCCCCC2)c(C)c1 10.9%, Cc1ccc(OCCCCN2CCCCC2)c(C)c1 2.28%, Cc1ccccc1OCCCN1CCCC1 26.5%, CC1CCCN(C(=O)C2CCN(Cc3ccc4c(c3)OCO4)CC2)C1 (centres undefined) 5.33%, COc1ccc(C(=O)Nc2c(C(C)(C)C)nn(C)c2C(C)(C)C)cc1 10.2%, CCOC(=O)C1CCN(S(=O)(=O)c2ccc(Cl)cc2)CC1 4.24%, CCOC(=O)c1sc2nc(CSc3ccccc3)nc(N3CCC(C(N)=O)CC3)c2c1C -5.99%, Cc1sc2nc(CSc3ccccc3)nc(N3CCN(C)CC3)c2c1C 7.15%, COc1cc(C(=O)C(=O)c2ccc(O)c(OC)c2)ccc1O 13.4%, C=CCOc1ccc(/C(CC)=N/O)cc1OC 3.46%, COc1cc(C(=O)OCCN2CCCCC2)ccc1O 21.2%, CC/C(=N\O)c1ccc(OC)c(OC)c1 8.04%, COc1ccc(C(=O)Nc2ccc(Oc3nc(C)nc4sc(-c5ccccc5)cc34)cc2)cc1OC 2.99%, CC(C)(C)NC(=O)C(c1ccc(O)cc1)N(C(=O)CCC(=O)Nc1nccs1)c1cccc(F)c1 (centres undefined) 8.98%, COc1ccc(/C=N/n2c(-c3cc(C)[nH]n3)n[nH]c2=S)cc1 21.4%, COc1cc(/C=N/N2CCCCC2)cc(OC)c1O 17.9%, COc1cc(/C=N/n2c(-c3ccccc3)n[nH]c2=S)cc(OC)c1OC 14.2%, COc1cc(/C=N/n2c(C)nnc2C)cc(OC)c1OC 3.62%, O=C(COc1ccc(Cl)cc1)Nc1ccc(C(=O)NCc2cccnc2)cc1 9.05%, COc1ccc(NC(=O)c2cccc3ccccc23)cc1OC -23.3%, O=C(O)CCS(=O)(=O)c1ccccc1Cl -0.02%, COc1cccc(N(CC(=O)N2CCN(C)CC2)S(=O)(=O)c2ccc(C)cc2)c1 -2.09%, Cc1ccc(S(=O)(=O)N2CCN(c3ccc(C(=O)N4CCOCC4)cc3[N+](=O)[O-])CC2)cc1 3.02%, CC(=O)Nc1nonc1NC(=O)CSc1ncn[nH]1 1.36%, CCOC(=O)C1C(=O)N(C(=O)c2ccc(OC)cc2)CC1c1ccccc1 (centres undefined) 3.29%, O=C(C[C@@H]1C/C=C\C[C@H](NC(=O)OCC2c3ccccc3-c3ccccc32)C(=O)OC[C@H]2CCCN2C1=O)NCCO 5.33%, COc1ccc(/C=C(/C(=O)c2ccc(Cl)cc2Cl)n2cncn2)cc1 11.7%, CC(C)/C=C(/C(=O)c1ccc(Cl)cc1Cl)n1cncn1 7.69%, CN(C)c1ccc(/C=C(/C(=O)c2ccc(Cl)cc2Cl)n2cncn2)cc1 3.83%, O=C(N/N=C\c1cccnc1)c1ccc(Cl)cc1Cl 8.54%, CCN(CC(=O)NCc1cccs1)C(=O)c1cccc(S(=O)(=O)N2CC(C)OC(C)C2)c1 (centres undefined) -2.83%, O=C(Cn1ncc2c1-c1ccccc1OC2)N1CCc2ccccc21 2.35%, CCCCOc1ccc(C(=O)N/C(=C/C=C/c2ccccc2)C(=O)NCCCO)cc1 12.1%, COC(=O)/C(C#N)=C1/C=Cc2ccccc2N1 -5.37%, O=S1c2ccccc2Nc2ccccc21 18.2%, O=C(Cn1cc(C(=O)C(F)(F)F)c2ccccc21)Nc1ccccc1F 13.4%, O=C(O)C1(C(=O)O)CCCC1 1.88%, O=C(CCCCO)CCCCCCCC[C@H]1N[C@H](CO)[C@H](O)[C@@H]1O[C@@H]1O[C@H](CO)[C@@H](O)[C@H](O)[C@H]1O 6.38%, NC[C@H]1O[C@H](O[C@H]2[C@H](O)[C@@H](O[C@H]3O[C@H](CO)[C@@H](O)[C@H](N)[C@H]3O)[C@H](N)C[C@@H]2N)[C@H](N)C[C@@H]1O 6.29%, Cc1ccc(S(=O)(=O)N2CCN(C(=O)c3ccc(N4CCCCC4)c([N+](=O)[O-])c3)CC2)cc1 6.99%, COCCCC1CCN(C(=O)C2CCC(=O)N(Cc3cccc(F)c3)C2)CC1 (centres undefined) 7.1%, O=S(=O)(/C(=C/c1ccc(C(F)(F)F)cc1)c1nc2ccccc2[nH]1)c1ccccc1 4.87%, Cc1cccc2c(N)c3c(nc12)CCCC3 (tested in a mixture with another compound) 16.8%, CN1CCc2c1nc1ccccc1c2N (tested in a mixture with another compound) 13.1%, COc1ccc(CNC(=O)Cn2cc3c(n2)CCCCC3)cc1 7.34%, O=C1OC(c2ccccc2)=C/C1=C/N1CCCCC1 30.7%, O=C1OC(c2ccccc2)=N/C1=C\N1CCCCC1 -1.27%, CCN(C(=O)c1c(C)noc1C)c1c(N)n(Cc2ccccc2)c(=O)[nH]c1=O 5.68%, CCn1c(=O)c(C(=O)NCc2ccc(F)cc2)c(O)c2ccccc21 10.4%, CSc1ccc(C#N)cc1NC(=O)c1ccc(Cl)cc1Cl 7.34%, NC1=NC(=O)/C(=C\c2cccs2)S1 -1.57%, NC1=NC(=O)/C(=C/c2cccs2)S1 4.92%, CCCn1c(N)c(C(=O)CSc2nnc(-c3cccs3)n2C2CC2)c(=O)[nH]c1=O 1.21%, O=C(CCN1CCN(c2ccccc2)CC1)NNC(=O)c1ccccc1 10.2%, CNS(=O)(=O)c1cc(N)ccc1C 5.24%, Cc1ccc(NS(=O)(=O)c2cc(N)ccc2Cl)c(C)c1 11.7%, Cc1cc(C)cc(NC(=S)N2CCCC2)c1 4.82%, C/C(=N/Nc1ccnc2cc(Cl)ccc12)c1ccc(N)cc1 18.6%, CCOc1ccc(Nc2ccnc3cc(Cl)ccc23)cc1 6.93%, CC(=O)c1ccc(N2CCN(c3ccnc4cc(Cl)ccc34)CC2)cc1 1.01%, Clc1ccc2c(N/N=C/c3ccc(Br)cc3)ccnc2c1 7.12%, COc1ccc(N2CCN(c3ccnc4cc(Cl)ccc34)CC2)cc1 13.2%, Oc1ccc(/C=N/Nc2ccnc3cc(Cl)ccc23)c(O)c1O 15.3%, C/C(=N/Nc1ccnc2cc(Cl)ccc12)c1ccc(O)cc1 18.6%, Clc1ccc(NNc2ccnc3cc(Cl)ccc23)cc1 6.46%, CN(C)CCNC(=O)NC(=O)c1ccc(Cl)cc1 7.5%, CCOCCCNC(=S)Nc1ccc2nc3n(c(=O)c2c1)CCCCC3 -1.06%, CC(C)C(=O)N1CCN(CCN2C(=O)c3cccc4cccc(c34)C2=O)CC1 12.5%, COC(=O)c1c(C)[nH]c(C(=O)C(C)OC(=O)c2ccco2)c1C (centres undefined) 5.7%, Cc1ccc(N(C(C)C(=O)Nc2ccccc2C(=O)N2CCOCC2)S(C)(=O)=O)cc1C (centres undefined) 10.3%, O=C1c2ccccc2C(=O)c2[nH]c(=O)[nH]c21 8.15%, COCCNC(=S)NNc1ccc(Cl)c(C(=O)O)c1 7.21%, CCOC(=O)c1c(N2C(=O)Nc3ccccc3N2O)sc2c1CCCCC2 14.2%, CC1(C(=O)O)CCC(C(N)=O)C1(C)C (centres undefined) 5.23%, O=C(O)C1OC2OC3(CCCCC3)OC2C2OC3(CCCCC3)OC12 (centres undefined) -5.5%, CC(=O)Nc1ccc(NC(=O)C(=O)c2cn(CC(=O)N3CCCC3)c3ccccc23)cc1 4.85%, Cc1cc(C)n2ncc(C(=O)NCc3ccccc3)c2n1 0.67%, COc1ccc(/C=N/NC(=S)Nc2cccc(C(=O)O)c2)cc1OC -9.15%, COc1cc(/C=N/NC(=S)Nc2cccc(C(=O)O)c2)cc(OC)c1OC 7.41%, COc1cc(/C=N/NC(=S)Nc2cccc(S(=O)(=O)N(C)C)c2)cc(OC)c1O -1.97%, CN(C)S(=O)(=O)c1cccc(NC(=S)N/N=C/c2cccc(O)c2)c1 2.96%, CCOC(=O)N1CCN(c2c(N3CCN(c4ccccc4OC)CC3)c(=O)c2=O)CC1 8.07%, O=C(COC(=O)c1ccc(Cl)c(S(=O)(=O)N2CCCCC2)c1)NCc1ccco1 5.55%, CCC(C)NS(=O)(=O)c1ccc(OCC(=O)Nc2ccc(F)cc2F)cc1 (centres undefined) 4.64%, CCCOc1ccc(/C(O)=C2/C(=O)C(=O)N(CCCn3ccnc3)C2c2ccco2)cc1 (centres undefined) 7.22%, COc1ccc(NC(=O)CN(c2cc(C)cc(C)c2)S(=O)(=O)c2c(C)n[nH]c2C)cc1 6.02%, C=CCc1ccc(OCCCCN2CC(C)OC(C)C2)c(OC)c1 (centres undefined) 16.2%, C=CCc1cc(Cl)ccc1OCCN1CC(C)OC(C)C1 (centres undefined) 26.3%
